This note sets out measurements from PubChem BioAssay (NCATS).

Inconclusive results are not listed. Active and inactive are the calls of the source. Unless noted, the call rests on the fitted dose curve; in most records, active means well fitted curve in the direction sought with a large enough effect; inconclusive means small, poorly fitted or top-dose-only effect, or another doubt; inactive means no such curve, though single readings can be large; an effect the other way counts as inactive or inconclusive.

The nature of test [1]: qHTS profiling for inhibitors of Plasmodium falciparum (HB3) proliferation (AID 743324).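 Further: 100% = DMSO vehicle wells and 0% = artemisinin-treated control wells.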 The following applies: Plasmodium falciparum HB3 blood-stage proliferation; at 28.7 µM (top of the series) unless noted. Put shortly:
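SYBR Green fluorescence (485 ex/535 em) of lysed cultures, incubated overnight at room temperature in the dark, quantifies parasite DNA. Infected erythrocytes at 0.3% parasitemia and 2.5% hematocrit were exposed 72 h; values normalized to DMSO and 0.29 uM artemisinin controls.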
In general terms: qHTS replaces the single test concentration by a dilution series.

A short description of test [2]: qHTS profiling of the MIPE4 collection as inhibitors of Plasmodium falciparum (3D7) proliferation (AID 743344; call rule not given here;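 further: scaled between DMSO vehicle wells and 0.29 µM artemisinin as full inhibition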). Particulars: P. falciparum 3D7 in erythrocytes, SYBR Green DNA fluorescence, 72 h; at 28.5 µM (top of the series) unless noted. Put shortly:
(§1)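 Parasite DNA was quantified by SYBR Green I fluorescence (ex 485, em 535 nm) after overnight lysis in saponin/Triton buffer at room temperature. Cultures at 0.3% parasitemia and 2.5% hematocrit were first exposed to compound for 72 h at 37 C; signals were normalised to artemisinin (0.29 uM) and vehicle wells.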

A short description of test [3]: qHTS profiling of the MIPE4 collection as inhibitors of Plasmodium falciparum (DD2) proliferation (AID 743345; call rule not given here). Particulars: P. falciparum Dd2 in erythrocytes, SYBR Green DNA, 72 h; at 28.5 µM (top of the series) unless noted. Put shortly:
as §1

Test [4] in a line: qHTS profiling of the MIPE4 collection as inhibitors of Plasmodium falciparum (DD2) proliferation (Rep 2) (AID 743346; call rule not given here). Particulars: P. falciparum Dd2 in erythrocytes, SYBR Green DNA, 72 h; at 28.5 µM (top of the series) unless noted. Put shortly:
as §1

Test [5] in a line: qHTS profiling of the MIPE4 collection as inhibitors of Plasmodium falciparum (HB3) proliferation (AID 743347; call rule not given here;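 further: plate controls were DMSO vehicle wells for no effect and artemisinin wells for full effect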). The following applies: P. falciparum HB3 in erythrocytes, SYBR Green DNA, 72 h; at 28.5 µM (top of the series) unless noted. Put shortly:
as §1

A short description of test [6]: High-throughput drug toxicity screening in the BPDCN cell line Gen2.2 (AID 1224824; call rule not given here;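 further: cells exposed to compounds for 48 h before reading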). Particulars: Gen2.2 BPDCN cells; at 45.8 µM (top of the series) unless noted. Put shortly: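 CellTiter-Glo luminescence read after 48 h compound exposure at 37 C defines viability; percent activity set with DMSO as 100% and bortezomib (9.2 uM final) as 0%. 500 exponentially growing cells per well, RPMI plus 10% FBS.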

A short description of test [7]: High-throughput drug toxicity screening in the BPDCN cell line Cal-1 (AID 1224825; call rule not given here). The following applies: Cal-1 BPDCN cell viability, qHTS; at 45.8 µM (top of the series) unless noted. Summed up:
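Percent activity derived from CellTiter-Glo luminescence, scaling DMSO to 100% and 9.2 uM final bortezomib to 0%. BPDCN Cal-1 cells (500/well, RPMI plus 10% FBS) incubated with compounds 48 hours at 37C before reading.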

Test [8] in a line: qHTS assay for measurement of the activity of small molecule inhibitors on Zika virus induced Caspase-3 activity in human iPSC derived neural progenitor cells (hNPCs) (AID 1224857). Further: nearly all actives have a fitted effect of over 65% in size. Further: potency means the concentration at half of the fitted maximal effect. Summed up: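 Values are percent inhibition of virus-induced caspase-3/7 signal, scaled between uninfected cells and ZIKV-infected cells. Infection used 2 FFU/cell for 6 h after 1 h compound exposure.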

Test [9] is described as follows: qHTS assay for measurement of the activity of small molecule inhibitors on Zika virus induced Caspase-3 activity in human astrocytoma cells (AID 1224859). Further: potency means the concentration at half of the fitted maximal effect. Summed up: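 Compound added 1 h pre-infection; ZIKV 2 FFU/cell on SNB-19 cells, 6 h, 37 C/5% CO2. Caspase-Glo 3/7 luminescence; values as % inhibition of ZIKV-induced caspase activity.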
Test [10] can be described thus: qHTS Screen of the MIPE 4.0 Collection Against Ewings Sarcoma (RDES) (AID 1259252). Further: nearly all actives have a fitted effect of over 35% in size. Further: potency means the concentration at half of the fitted maximal effect. Put shortly: (§2)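 Cells plated in serum-containing RPMI (5% FBS) and treated with compound dilutions for 48 h. Readout luminescent viability; normalization relied on vehicle (no inhibition) and media-only columns (full inhibition).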
Test [11] can be described thus: qHTS Screen of the MIPE 4.0 Collection Against Ewings Sarcoma (EW8) (AID 1259255). Further: nearly all actives have a fitted effect of over 35% in size. Further: potency means the concentration at half of the fitted maximal effect.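 On viability: 100% = DMSO-treated cells and 0% = medium-only wells without cells.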 Summed up: as §2
Test [12] in a line: Identifying Small Molecule Inhibitors of Pancreatic Cancer Stem Cells (SN12C, Adherent) (AID 1259358).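 Further: cell survival measured after 48 h of compound exposure.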 Summed up:
(§3)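 Pre-formed 14-day tumor spheroids or adherent cells dosed and incubated 48 h, 37C, 5% CO2. Viability assessed by CellTiter-Glo.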

The nature of test [13]: Identifying Small Molecule Inhibitors of Pancreatic Cancer Stem Cells (SN12C, Spheroid) (AID 1259360).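 Further: 100% = DMSO-treated cells and 0% = wells without cells.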 Particulars: Potency: SN12C spheroid viability. Put shortly: (§4)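 Endpoint: ATP-based luminescence, 48 h drug exposure. Bortezomib at 9.2 uM final as full-kill control; DMSO vehicle as negative control; activity normalized between vehicle and cell-free wells.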
Test [14] can be described thus: Identifying Small Molecule Inhibitors of Pancreatic Cancer Stem Cells (A278, Adherent) (AID 1259361). Further: nearly all actives have a fitted effect of over 35% in size. Put shortly: as §3
Test [15] is described as follows: Identifying Small Molecule Inhibitors of Pancreatic Cancer Stem Cells (Panc1, Adherent) (AID 1259362).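 Further: compound exposure lasted 48 h before the viability read; plate controls were DMSO-treated cells for no effect and cell-free media wells for full effect.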 Particulars: Potency: viability. Put shortly:
as §4

The nature of test [16]: qHTS Screen of the MIPE 4.0 Collection Against Ewings Sarcoma (TC71) (AID 1259253). Further: nearly all actives have a fitted effect of over 40% in size. Further: potency means the concentration at half of the fitted maximal effect. Put shortly:
as §2

The nature of test [17]: qHTS Screen of the MIPE 4.0 Collection Against Ewings Sarcoma (TC32) (AID 1259256). Further: nearly all actives have a fitted effect of over 45% in size. Further: potency means the concentration at half of the fitted maximal effect. Put shortly:
as §2

In test [1], `CC(O)=C(C#N)C(=O)Nc1ccc(C(F)(F)F)cc1` yielded a remaining proliferation (% of control), lower = more inhibition of 98.9%. Besides, the parasite growth, % of DMSO control in test [2] worked out at 63.7%. The same compound registered a parasite growth remaining, % of DMSO control (lower = more inhibition) in test [3] of 89.7%. The compound further displayed a parasite growth, % of control (lower = inhibition) in test [4] of 63.9%. Further, the growth, % of control in test [5] was determined as 83.8%. Further, the cell viability, % of control (lower = more cytotoxic) in [6] amounted to 75%. For the same compound, the viability (% of control) in test [7] stood at 81.4%. Also, the Potency was 1.18 µM (active) in [8], 1.18 µM (active) in [9], 23.5 µM (active) in test [10] and 20.9 µM (active) in test [11]. Besides, the Potency result in [12], in [13] and in test [15] was “inactive” in each case. Moreover, the IC50 (viability decrease) in test [14] was 16.6 µM (active).

`O=C(Nc1ncc(SCCN2CCCC2)s1)[C@]1(c2ccc(S(=O)(=O)C3CC3)cc2)C[C@@H]1C1CCCCC1`: the parasite growth remaining, % of DMSO control (lower = more inhibition) in test [3] worked out at 7.78%. The parasite growth, % of control (lower = inhibition) in [4] worked out at 20.2%. This compound displayed a growth, % of control in [5] of 10.1%. In [6], the cell viability, % of control (lower = more cytotoxic) was found to be 116%. Moreover, the viability (% of control) in [7] amounted to 92.3%. The Potency result in test [8] and in [9] was “inactive” throughout. Further, the Potency in test [10] and in test [11] was 13.2 µM (active) in each case.

The compound `C[C@H]1[C@H](O)O[C@@H]2O[C@@]3(C)CC[C@@H]4[C@H](C)CC[C@@H]1[C@@]24OO3` came in with a parasite growth, % of DMSO control in [2] of 18.9%. In addition, the parasite growth remaining, % of DMSO control (lower = more inhibition) in [3] was determined as 7.23%. For the same compound, the parasite growth, % of control (lower = inhibition) in test [4] turned out to be 13.8%. The growth, % of control in [5] is 11.1%. In addition, the cell viability, % of control (lower = more cytotoxic) in test [6] was found to be 15.8%. In [7], the viability (% of control) came to 7.2%. Moreover, the Potency entry in test [8] and in [9] was “inactive” throughout. For the same compound, the Potency is 3.32 µM (active) in test [10] and 1.48 µM (active) in test [16].

Consider `C=CC[N+]1([C@H]2C[C@H]3[C@@H]4CC[C@H]5C[C@H](O)[C@@H](N6CCOCC6)C[C@]5(C)[C@@H]4CC[C@]3(C)[C@H]2OC(C)=O)CCCC1`, for which the parasite growth remaining, % of DMSO control (lower = more inhibition) in test [3] came to 41%. The same compound yielded a parasite growth, % of control (lower = inhibition) in test [4] of 21.1%. Besides, in [6], the cell viability, % of control (lower = more cytotoxic) came out at 168%. The viability (% of control) in test [7] came out at 116%. Also, the Potency result in [8], in test [9], in test [10], in test [11] and in test [17] was “inactive” in each case.

Consider `C[C@@]1(c2cc(-c3cncnc3)c(F)cc2F)CCSC(N)=N1`, for which the parasite growth remaining, % of DMSO control (lower = more inhibition) in test [3] came out at 44.7%. The same compound registered a parasite growth, % of control (lower = inhibition) in [4] of 28.2%. In test [5], this compound registered a growth, % of control of 14%. For the same compound, the cell viability, % of control (lower = more cytotoxic) in [6] came to 9.95%. In test [7], the viability (% of control) amounted to 13.1%. The Potency result in test [8], in [9], in test [10] and in [16] was “inactive” throughout.

Turning to `C[C@H](CCC(=O)O)[C@H]1CC[C@H]2[C@H]3[C@@H](CC[C@]12C)[C@@]1(C)CC[C@@H](O)C[C@H]1C[C@@H]3O`, the cell viability, % of control (lower = more cytotoxic) in test [6] was determined as 75.1%. For the same compound, the viability (% of control) in [7] came to 35.2%. Further, the Potency entry in [8], in test [9], in [10] and in test [17] was “inactive” in each case. Further, in test [11], the Potency is 18.7 µM (active).

For the compound `C[C@@H]1[C@H](O)[C@@H](C)C=CC=CC=CC=CC=CC=CC=C[C@H](O[C@@H]2O[C@H](C)[C@H](O)[C@H](N)[C@@H]2O)C[C@@H]2O[C@](O)(C[C@@H](O)C[C@@H](O)[C@H](O)CC[C@@H](O)C[C@@H](O)CC(=O)O[C@H]1C)C[C@H](O)[C@@H]2C(=O)O`, the parasite growth, % of DMSO control in test [2] came out at 16.7%. This compound came in with a parasite growth remaining, % of DMSO control (lower = more inhibition) in [3] of 9.78%. In [4], this compound returned a parasite growth, % of control (lower = inhibition) of 7.41%. Moreover, the growth, % of control in test [5] was determined as 29.7%. The cell viability, % of control (lower = more cytotoxic) in test [6] was 485%. The viability (% of control) in test [7] was 4.45%. In addition, the Potency entry in test [8] and in [9] was “inactive” in each case. For the same compound, the figures for the Potency in [10], in test [11] and in test [17] were 0.105 µM (active), 1.18 µM (active) and 0.743 µM (active), respectively.
